Results taken from PubChem BioAssay (NCATS).
Measured potencies and affinities stand elsewhere. Values without a mark were called inactive. The rule behind the calls is not given here.
Note: 0% is about no effect.

Conditions: Ebola virus entry assay, green fluorescence channel
With `CN1CCCN(C(c2ccccc2)c2ccc(Cl)cc2)CC1` (stereo unspecified) the efficacy was 53.7%. With `Cc1nc(C2CCCCC2)c(-c2ccc(S(N)(=O)=O)c(F)c2)o1` the efficacy was 44.4%. In the case of `C[n+]1cc2c3c(ccc2c2ccc4cc5c(cc4c21)OCO5)OCO3`, the efficacy is reported as -149%. Compound `Clc1ccc(Cn2c(CN3CCCC3)nc3ccccc32)cc1` has an efficacy of 99.2%. Work on `Clc1ccc(C(Cn2ccnc2)OCc2c(Cl)cccc2Cl)c(Cl)c1` (stereo unspecified) yielded an efficacy of -112%. For `CC1=C(C)C(=O)C(C(CCCCCC(=O)O)c2ccccc2)=C(C)C1=O` (stereo unspecified), the efficacy was 61.1%. `CC[C@]12CCCN3CCc4c(n(c5ccccc45)C(=O)C1)[C@@H]32` showed an efficacy of 62%. `CC(C)N=C(N)/N=C(\N)Nc1ccc(Cl)cc1` gave an efficacy of 78.8%. `Nc1ccc2cc3ccc(N)cc3nc2c1` gave an efficacy of 154%. With `COC(=O)[C@H]1[C@H]2C[C@@H]3c4[nH]c5cc(OC)ccc5c4CCN3C[C@H]2C[C@@H](OC(=O)COc2ccc(OC)cc2)[C@@H]1OC` the efficacy was 21%. Compound `CN(C)CCCN1c2ccccc2Sc2ccc(C(F)(F)F)cc21` has an efficacy of -67.9%. `OC(CCN1CCCCC1)(c1ccccc1)c1ccccc1` showed an efficacy of 36.7%. `CN1CCC(=C2c3ccccc3CCc3sccc32)CC1` gave an efficacy of 69.4%. With `COc1ccc(CCN(C)CCCC(C#N)(c2cc(OC)c(OC)c(OC)c2)C(C)C)cc1OC` (stereo unspecified) the efficacy was 75%. `O=c1[nH]c2ccccc2n1CCCN1CCN(C(c2ccccc2)c2ccccc2)CC1` gave an efficacy of -120%. In the case of `CCCCOc1ccc(C(=O)CCN2CCCCC2)cc1`, the efficacy is reported as 94.7%.
